Compounds without any hit were thinned out: in the full panel of roughly 83,000, 20% have a hit.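 Values shown are percent growth following 48 h exposure of cells in 96-well plates to a single concentration of compound; below 10 was considered active.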 Unmarked numbers belong to inactive results. Activity calls are given as the source filed them.
The compounds below were run on CAKI-1 renal (assay: NCI-60 one-dose screen, 48 h (100 = growth as untreated, 0 = no growth, -100 = all killed)). Conditions: 10 µM.

Row | Structure (SMILES) | growth
1 | C/C(=C\c1cc(Cl)ccc1OCC(=O)O)[N+](=O)[O-] | 93.2%
2 | CSC[C@H](NC(=O)COc1cccc2cnccc12)C(=O)NC(Cc1ccccc1)C(O)C(=O)N1CSC[C@H]1C(=O)NC(C)(C)C (stereo partly drawn) | 95.5%
3 | COC1=CC(=O)c2nc(Cl)ccc2C1=O | 91.6%
4 | CCOC(=O)CCCC(=O)OCC | 95.2%
5 | CC(C)=C(NC(=O)c1ccccc1)C(=O)O | 103%
6 | Cc1cc2nc(CC(=O)c3cccc([N+](=O)[O-])c3)c(=O)[nH]c2cc1C | 76.5%
7 | COc1cc(C(=O)N/N=C/c2cccc([N+](=O)[O-])c2)cc(OC)c1OC | 55.4%
8 | O=c1cc(-c2ccccc2)[nH]c2c1CCCC2 | 24.5%
9 | CC1(c2ccccc2)NC(=O)NC1=O (stereo not drawn) | 104%
10 | CCCNC(=O)c1ccc(S(N)(=O)=O)cc1 | 110%
11 | COC(=O)c1[nH]c(=O)c(C#N)c(C(=O)OC)c1C(=O)c1ccccc1 | 90%
12 | O=C(O)[C@@H]1[C@H]2C[C@H]3c4[nH]c5ccccc5c4CCN3C[C@@H]2CC[C@@H]1O | 105%
13 | CCCCOC(OCCCC)c1ccccc1 | 96.3%
14 | CNc1nc(NC)c2cn[nH]c2n1 | 88.6%
15 | CC(C)=NNc1ccc([N+](=O)[O-])cc1[N+](=O)[O-] | 53.9%
16 | Nc1ccc(N=Nc2ccc(S(=O)(=O)O)cc2)c2ccccc12 | 91.5%

Row | Structure (SMILES) | growth
17 | COc1cc(OC)c2ccc(=O)oc2c1 | 113%
18 | Cc1ccc(/C=C2\SC(=S)N(c3ccc(F)cc3)C2=O)o1 | 54.9%
19 | COc1ccc2c(NCCCCCCCCNc3c4ccccc4nc4cc(OC)ccc34)c3ccccc3nc2c1 | -100% (active)
20 | O=C(NCCNC(=O)c1ccc(Cl)cc1Cl)c1ccc(Cl)cc1Cl | 84.4%
21 | CC1C(=O)c2ccccc2CC1C(=O)O (stereo not drawn) | 83.2%
22 | Cc1nc2ccccc2c2nnc(SCC(=O)N(Cc3ccccc3)c3ccccc3)n12 | 71.3%
23 | O=S(=O)(O)c1ccc(O)c2ccccc12 | 68.5%
24 | O=C1Cc2ccccc2C(=O)O1 | 99.9%
25 | Nc1nc(OCc2ccccc2)c2[nH]cnc2n1 | 74%
26 | Cc1c(C(=O)O)c(=O)n(-c2ccccc2)n1C | 98.3%
27 | COc1cc(/C=C/C(=O)c2ccccc2)cc(OC)c1OC | -23.3% (active)
28 | O=[N+]([O-])c1ccc(-c2noc(-c3cccs3)n2)cc1 | 77.8%
29 | CC(=O)OCC1OC(OC2=C(CC=C(C)C)C(=O)c3ccccc3C2=O)C(OC(C)=O)C(OC(C)=O)C1OC(C)=O (stereo not drawn) | 68.5%
30 | CCCCC/C=N/Nc1nc(C)cc(=O)[nH]1 | 88.3%
31 | [O-][N+](=Nc1cccc(Cl)c1)c1cccc(Cl)c1 | 96.4%
32 | COc1ccc(-c2cc3c(nn2)-c2ccccc2C3=O)cc1 | 28.9%

These compounds were tested on A498 renal in the same assay as above. Conditions: 10 µM.

Row | Structure (SMILES) | growth
33 | O=C(O)c1ccccc1NCc1ccco1 | 99.9%
34 | C/C(=C\c1cc(Cl)ccc1OCC(=O)O)[N+](=O)[O-] | 144%
35 | CSC[C@H](NC(=O)COc1cccc2cnccc12)C(=O)NC(Cc1ccccc1)C(O)C(=O)N1CSC[C@H]1C(=O)NC(C)(C)C (stereo partly drawn) | 95.6%
36 | COC1=CC(=O)c2nc(Cl)ccc2C1=O | 108%
37 | CCOC(=O)CCCC(=O)OCC | 92.1%
38 | N#Cc1ccc(NC(=O)Nc2cccc(C#N)c2)cc1 | 86%
39 | CC(C)=C(NC(=O)c1ccccc1)C(=O)O | 90.5%
40 | Cc1cc2nc(CC(=O)c3cccc([N+](=O)[O-])c3)c(=O)[nH]c2cc1C | 127%
41 | COc1cc(C(=O)N/N=C/c2cccc([N+](=O)[O-])c2)cc(OC)c1OC | 26.3%
42 | CN(C)C(C)(C)CC(C)(C)C | 110%
43 | O=c1cc(-c2ccccc2)[nH]c2c1CCCC2 | 19.2%
44 | CC1(c2ccccc2)NC(=O)NC1=O (stereo not drawn) | 123%
45 | COC(=O)c1[nH]c(=O)c(C#N)c(C(=O)OC)c1C(=O)c1ccccc1 | 113%
46 | O=C(O)[C@@H]1[C@H]2C[C@H]3c4[nH]c5ccccc5c4CCN3C[C@@H]2CC[C@@H]1O | 130%
47 | CCCCOC(OCCCC)c1ccccc1 | 84.7%
48 | CC1(O)OC(COc2ccc(Cl)cc2)COC1O (stereo not drawn) | 100%
49 | CNc1nc(NC)c2cn[nH]c2n1 | 112%
50 | CC(C)=NNc1ccc([N+](=O)[O-])cc1[N+](=O)[O-] | 74.5%

Row | Structure (SMILES) | growth
51 | CC(=O)CC(=O)N(C)C | 102%
52 | Nc1ccc(N=Nc2ccc(S(=O)(=O)O)cc2)c2ccccc12 | 126%
53 | COc1cc(OC)c2ccc(=O)oc2c1 | 101%
54 | c1ccc(Sc2ccccc2)cc1 | 97.6%
55 | Cc1ccc(/C=C2\SC(=S)N(c3ccc(F)cc3)C2=O)o1 | 112%
56 | COc1ccc2c(NCCCCCCCCNc3c4ccccc4nc4cc(OC)ccc34)c3ccccc3nc2c1 | -88.6% (active)
57 | O=C(NCCNC(=O)c1ccc(Cl)cc1Cl)c1ccc(Cl)cc1Cl | 104%
58 | CC1C(=O)c2ccccc2CC1C(=O)O (stereo not drawn) | 142%
59 | Cc1nc2ccccc2c2nnc(SCC(=O)N(Cc3ccccc3)c3ccccc3)n12 | -16.6% (active)
60 | CCCCC(O)c1ccccc1 (stereo not drawn) | 95.8%
61 | O=S(=O)(O)c1ccc(O)c2ccccc12 | 112%
62 | O=C1Cc2ccccc2C(=O)O1 | 123%
63 | Nc1nc(OCc2ccccc2)c2[nH]cnc2n1 | 86.1%
64 | O=[N+]([O-])c1ccc(-c2noc(-c3cccs3)n2)cc1 | 88.6%
65 | CC(=O)OCC1OC(OC2=C(CC=C(C)C)C(=O)c3ccccc3C2=O)C(OC(C)=O)C(OC(C)=O)C1OC(C)=O (stereo not drawn) | 22.6%
66 | CCCCC/C=N/Nc1nc(C)cc(=O)[nH]1 | 96.2%
67 | [O-][N+](=Nc1cccc(Cl)c1)c1cccc(Cl)c1 | 103%
68 | COc1ccc(-c2cc3c(nn2)-c2ccccc2C3=O)cc1 | 102%

Reference: PubChem BioAssay (NCI)
